system: VDR:RXRa (NR concentration 270 nM, RXRa partner concentration 90 nM); experiment: PBM binding z-score (relative to random genomic background probes); higher = stronger binding; sequences stand for … in GC…GCGATTGACAGCGTAGAATGAAGG
Protocol: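 Protein-binding microarray (Agilent 4x180K custom design, double-stranded 60-nt probes: 5' GC cap, 34-nt variable region, 24-nt constant primer region; full probe sequence given). Purified or IVT nuclear receptor:RXRα heterodimers (3:1 NR:RXRα, mostly 270:90 nM) or homodimers were incubated for 1 h in PBS with 2% milk and no ligand, then detected with Alexa488 antibodies. Fluorescence from o1-orientation probes (~5 replicates averaged) was converted to z-scores against 500 random hg19 background probes. Variable regions are seed direct-repeat (DR0–DR5) sites, all their single-nucleotide variants and half-site ablations.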

Sequence | PBM binding z-score
ATCGATAGGTCGAAGGTGAGTATACCCACCCGAA | 0.776
CGTCCAAGGTCAATGGTCAGTGAAGAGATGACGG | 3.55
AATACAGGGTCATGGTAGGCCAGAGTACGCACAG | 4.95
TCATATAGGTACTACAGGTGAAAGTCGGCATCTA | 0.876
CGTCCAAGGTCAACGGTCAGTGAAGAGATGACGG | 4.18
GGAACGAGGGCAAGATGATAGCAGAGTTTGATGG | 0.221
TCTTGCAGATCAAGCAGGTTAAGAAAGCCTGAGT | 0.157
ATCGAAAGGGCGAAGGTGAGTATACCCACCCGAA | 0.347
AGTCAAAGTCCATCTAGGTAACGTAAGATATGCT | 0.131
GGAACGAGGGCAAAGTTGATATCATCTGTCGACG | 1.34
AATACAGGCTCACTAGGCCAGAGTAGGTACGAAT | -0.46
CGTCCAAGGTCAAAGGTTAGTGAAGAGATGACGG | 5.39
TCATATTGGTAAACAGGTGAAAGTCCGTAAGTTA | 1.08
TAGCCTAGGTCTTTCAGGGGCCAGTATAGAAAGC | -0.481
GCATATAGGTAATACTAGGTGAAAGTCCGATTGT | 0.212
TCTAGTTGGTCAAAGGTCACTCACTCGAAATGCG | 4.92
CGTCCAAGGTCTGCAGGTCAGTGAAAGCGACGTG | -0.117
CGTCCCAGGTCAATGCTAGGTCAGTGAAAGCATT | 3.68
TCGAGTAGGTTAGGGGCATTCTGAATGGCGTCGA | 0.242
ATCTCTAGGTAAGGATAGTTCAGTGAATGCAAAT | 0.733

Sequence | PBM binding z-score
AGAATGAGGTTACCAAATATCAGGGAAACGCTTG | 1.34
TCTTGTAGATCAAGCACGTTAAGAAAGCCTGAGT | 0.187
GCGACTGGGGCCTCAGCAGGTTACCATAACTTAA | -0.529
CCTAGTTGGTCGAGGTCACACACGCTATAGGTAC | 4.8
GCTTGTAGATCAAGGTTAAAAAAGACTAAGCTAA | 0.328
TCATATAGGTAATACAGGGGAAAGTCGGCATCTA | 1.06
CCTCGGTGGACAACAGGAGGTCAGAGCTGCCAGA | 1.07
CCGAGTAGGTTATGGGGCATGCAGGCAACGGTGA | -0.196
ATACCAACGTGATCGTGAGGTCGTTGATACTAAC | 1.8
CATACAGGGTCAGCTACGCCAGAGTAGGGACGGC | 2.74
CCTAGCAGGCCAGGGTCACTCTAGCATTTCGCTT | 2.45
ACAGACAGGTGAGTGGAGGTAACTCAGCTGGACG | -0.0789
CATACAGGGTCAGCTAGGCCAGTGTAGGGACGGC | 3.86
GCGACCGGGGCAAAGCAGGTTACCATAAGGTTGG | 0.7
GTTTACGGGTCAAAGGTTATAGCATGAATAGAAT | 5.82
GCTCGGAGGAAAAGGTCAGAGCTTTGTCCGTAGA | 2.14
CCTAGTGGGCCAAAAAGGTCATTGATGCCGATAA | 4.82
ACTATTAGTTCAGACGAGGGCAACCGATAGGTTG | 2.84
CCAGACAGGTGAGAAGGTAATTCAGCCTCGATTA | -0.16
ATCGAAAGGTCGACGAGGTGACTATACACCGTTT | 5.95

— the supplement of paper PMC6555819
